Source: PMC5700166
Substitutions are numbered along the chain they refer to.

How the values were obtained:
Experiment in all cases: protein-binding microarray (PBM); PBM: ~300 nM protein, 6 mM HEPES pH 7.8, 80 mM KCl, 0.5 mM EDTA, 0.5 mM EGTA, 6% glycerol, 35 ng/ul poly-dIdC, 1% milk, 1 h, room temperature; Ap Aiptasia and Nv Nematostella (sea anemones) / Co Capsaspora / Aq Amphimedon (sponge) / Dm Drosophila / Hu human; RHD is the Rel homology domain; high values mean tight binding
Conditions in all cases: dsDNA, one strand shown
GST-Ap-NF-kB RHD = target: T1, GST-Ap-NF-kB RHD (Exaiptasia pallida (Aiptasia), UniProt A0A913YAJ5 2-422)
T1 sequence: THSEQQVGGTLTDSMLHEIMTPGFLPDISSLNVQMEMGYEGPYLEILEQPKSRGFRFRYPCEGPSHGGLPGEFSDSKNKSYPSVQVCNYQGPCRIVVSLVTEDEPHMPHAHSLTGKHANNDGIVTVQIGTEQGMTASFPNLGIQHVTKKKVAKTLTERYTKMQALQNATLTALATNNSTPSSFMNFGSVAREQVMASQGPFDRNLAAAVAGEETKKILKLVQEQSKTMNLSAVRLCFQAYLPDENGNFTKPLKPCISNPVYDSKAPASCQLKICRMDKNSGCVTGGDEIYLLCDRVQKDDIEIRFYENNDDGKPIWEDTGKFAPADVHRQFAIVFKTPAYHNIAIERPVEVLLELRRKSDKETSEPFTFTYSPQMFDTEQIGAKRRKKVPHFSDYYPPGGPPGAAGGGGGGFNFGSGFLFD

[1] = target: T2, GST-Nv-NF-kB (Cys allele) (Nematostella vectensis, UniProt E5G601 2-411)
T2 sequence: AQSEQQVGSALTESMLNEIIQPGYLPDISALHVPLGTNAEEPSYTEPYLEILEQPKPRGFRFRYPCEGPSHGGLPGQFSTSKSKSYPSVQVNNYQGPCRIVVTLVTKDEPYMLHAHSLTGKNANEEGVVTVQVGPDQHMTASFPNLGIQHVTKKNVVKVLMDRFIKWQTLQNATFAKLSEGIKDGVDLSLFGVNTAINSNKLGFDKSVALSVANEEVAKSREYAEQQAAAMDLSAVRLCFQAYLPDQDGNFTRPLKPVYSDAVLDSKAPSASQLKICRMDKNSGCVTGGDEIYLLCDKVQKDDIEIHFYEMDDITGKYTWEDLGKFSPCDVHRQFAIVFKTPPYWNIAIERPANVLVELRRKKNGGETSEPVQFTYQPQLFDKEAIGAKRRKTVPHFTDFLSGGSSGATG

GST-Co-NF-kB = target: T3, GST-Co-NF-kB (Capsaspora owczarzaki, UniProt F1ARL5 200-546)
T3 sequence: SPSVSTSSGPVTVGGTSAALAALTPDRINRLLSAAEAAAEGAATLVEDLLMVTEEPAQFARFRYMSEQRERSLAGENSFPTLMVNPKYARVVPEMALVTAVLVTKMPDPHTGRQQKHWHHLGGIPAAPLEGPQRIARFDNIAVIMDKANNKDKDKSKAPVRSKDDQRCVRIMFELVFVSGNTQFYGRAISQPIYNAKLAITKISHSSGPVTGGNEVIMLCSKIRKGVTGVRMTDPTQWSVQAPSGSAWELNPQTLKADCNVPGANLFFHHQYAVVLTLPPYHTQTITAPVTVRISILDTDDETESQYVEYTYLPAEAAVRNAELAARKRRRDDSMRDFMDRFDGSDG

GST-Aq-NF-kB = target: T4, GST-Aq-NF-kB (Amphimedon queenslandica, UniProt A9Y5G7 2-389)
T4 sequence: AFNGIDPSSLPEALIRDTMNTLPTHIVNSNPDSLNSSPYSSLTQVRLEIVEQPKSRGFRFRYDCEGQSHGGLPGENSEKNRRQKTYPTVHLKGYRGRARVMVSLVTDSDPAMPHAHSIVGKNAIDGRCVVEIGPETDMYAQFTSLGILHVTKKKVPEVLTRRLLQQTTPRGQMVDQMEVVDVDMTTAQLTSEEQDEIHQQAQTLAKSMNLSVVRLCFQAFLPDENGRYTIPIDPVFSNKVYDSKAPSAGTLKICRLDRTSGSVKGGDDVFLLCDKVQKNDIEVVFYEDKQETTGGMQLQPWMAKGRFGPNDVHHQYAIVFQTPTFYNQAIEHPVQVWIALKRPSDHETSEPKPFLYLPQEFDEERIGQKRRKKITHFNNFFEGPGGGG

[2] = target: T5, GST-Nv-NF-kB (Ser allele) (Nematostella vectensis, UniProt A7UNT2 2-411)
T5 sequence: T2 sequence with Q21R, C66S, S207N, E215Q, V217A, E225K, A268E, D399E

GST-Dm-Relish = target: T6, GST-Dm-Relish (Drosophila melanogaster, UniProt Q94527 99-473)
T6 sequence: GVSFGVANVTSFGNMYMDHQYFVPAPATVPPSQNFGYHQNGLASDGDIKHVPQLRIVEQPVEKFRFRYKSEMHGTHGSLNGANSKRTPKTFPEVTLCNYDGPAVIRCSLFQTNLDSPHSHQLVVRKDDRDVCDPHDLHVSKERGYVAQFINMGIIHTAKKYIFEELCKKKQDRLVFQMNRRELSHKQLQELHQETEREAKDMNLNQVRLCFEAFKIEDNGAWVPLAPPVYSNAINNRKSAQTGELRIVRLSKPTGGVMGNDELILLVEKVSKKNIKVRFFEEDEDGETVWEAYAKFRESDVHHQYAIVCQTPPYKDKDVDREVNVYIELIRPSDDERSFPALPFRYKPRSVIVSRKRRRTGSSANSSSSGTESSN

Sequence | binding signal (GST-Ap-NF-kB RHD) | binding signal [1] | binding signal (GST-Co-NF-kB) | binding signal (GST-Aq-NF-kB) | binding signal [2] | binding signal (GST-Dm-Relish)
CCGATTAACATCAACATGGGAATTGATGTTAATCGGGTCTTGATTCGCTTGACGCTGCTG | 1.01 z-score | 2.42 z-score | 1.5 z-score | 1.89 z-score | – | –
CCGATTAACATCAGGTCGGGAAATGATGTTAATCGGGTCTTGATTCGCTTGACGCTGCTG | 1.76 z-score | 2.6 z-score | 3.1 z-score | 1.83 z-score | – | –
CCGATTAACATCACCTATTCCCCTGATGTTAATCGGGTCTTGATTCGCTTGACGCTGCTG | 5.73 z-score | 5.93 z-score | 5.72 z-score | 4.27 z-score | 7.28 z-score | 2.23 z-score
CCGATTAACATCAGGGGAATGGATGATGTTAATCGGGTCTTGATTCGCTTGACGCTGCTG | 5.2 z-score | 5.95 z-score | 3.65 z-score | 4.07 z-score | 7.13 z-score | 1.71 z-score
CCGATTAACATCAGGGGAACCTATGATGTTAATCGGGTCTTGATTCGCTTGACGCTGCTG | 6.11 z-score | 6.27 z-score | 5.66 z-score | 4.46 z-score | 7.41 z-score | 4.09 z-score
CCGATTAACATCAATAAAGTCCCTGATGTTAATCGGGTCTTGATTCGCTTGACGCTGCTG | 5.45 z-score | 7.06 z-score | – | 5.67 z-score | 7.32 z-score | 6.49 z-score
CCGATTAACATCAACATTTTCCCTGATGTTAATCGGGTCTTGATTCGCTTGACGCTGCTG | 3.52 z-score | 5.79 z-score | 4.91 z-score | 3.41 z-score | 8.32 z-score | 1.62 z-score
CCGATTAACATCAGGGAAAGGGATGATGTTAATCGGGTCTTGATTCGCTTGACGCTGCTG | 2.49 z-score | 3.29 z-score | 2.1 z-score | 2.84 z-score | – | –
CCGATTAACATCAAGGGGGGGCATGATGTTAATCGGGTCTTGATTCGCTTGACGCTGCTG | 4.34 z-score | 4.38 z-score | 4.6 z-score | 4.09 z-score | 2.83 z-score | 3.45 z-score
CCGATTAACATCACAATTTTCCCTGATGTTAATCGGGTCTTGATTCGCTTGACGCTGCTG | 4.54 z-score | 6.45 z-score | 5.61 z-score | 5.58 z-score | 7.95 z-score | 2.17 z-score
CCGATTAACATCACACCCCCCCGTGATGTTAATCGGGTCTTGATTCGCTTGACGCTGCTG | 4.06 z-score | 3.09 z-score | 4.58 z-score | 3.38 z-score | 3.09 z-score | 4.46 z-score
CCGATTAACATCAAGCCCCCCCCTGATGTTAATCGGGTCTTGATTCGCTTGACGCTGCTG | 5.25 z-score | 4.21 z-score | 4.89 z-score | 4.71 z-score | – | –
CCGATTAACATCAAATCCCCCCTTGATGTTAATCGGGTCTTGATTCGCTTGACGCTGCTG | 8.14 z-score | 6.82 z-score | 6.62 z-score | 6.8 z-score | 7.98 z-score | 7.95 z-score
